# Assay outcomes deposited in PubChem BioAssay by Broad Institute.
# Rows were chosen to be rich in hits. Some 3.2% of all compounds tested hit in one or more screens of this group.
# GSIS activator: GLuc luminescence reporter in INS-1E cells, primary screen for activators of glucose-dependent secretion of insulin; INS-1E GLuc reporter insulin secretion, 2-3 h; activation, % at 16.6 µM; 370,000 compounds, 0.61% hits;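 active means lowest replicate activation of at least 40%, so every replicate reaches that level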;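 further: 0% = median of neutral control wells and 100% = median of IBMX positive control wells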
# PGC1a acetyl inh: PGC1a acetylation modulation, inhibitor mode; U2OS PGC1a acetylation, AlphaScreen anti-acetyl-lysine; with virally co-expressed GCN5 acetyltransferase; inhibition, % at 15.6 µM; 350,000 compounds, 0.17% hits; AID 651687;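 active means every replicate shows inhibition of at least 40%; inconclusive means mean inhibition at least 40% but some replicate below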;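 further: 0% = neutral control wells and 100% = positive control wells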
# ERAP1 HTS inh: blocks human ERAP1 aminopeptidase activity; 340,000 compounds, 0.15% hits; recombinant ERAP1, Leu-AMC fluorescence, 60 min; AID 652197; inhibition, % at 10.7 µM;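 active means mean replicate inhibition of at least 30%, or all replicates individually reaching that 30% level; inactive means mean below 30% and not every replicate reaching it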;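 further: 0% = neutral control wells and 100% = L-leucinethiol positive control wells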
# Target sequence (Q9NZ08 whole entry, looked up): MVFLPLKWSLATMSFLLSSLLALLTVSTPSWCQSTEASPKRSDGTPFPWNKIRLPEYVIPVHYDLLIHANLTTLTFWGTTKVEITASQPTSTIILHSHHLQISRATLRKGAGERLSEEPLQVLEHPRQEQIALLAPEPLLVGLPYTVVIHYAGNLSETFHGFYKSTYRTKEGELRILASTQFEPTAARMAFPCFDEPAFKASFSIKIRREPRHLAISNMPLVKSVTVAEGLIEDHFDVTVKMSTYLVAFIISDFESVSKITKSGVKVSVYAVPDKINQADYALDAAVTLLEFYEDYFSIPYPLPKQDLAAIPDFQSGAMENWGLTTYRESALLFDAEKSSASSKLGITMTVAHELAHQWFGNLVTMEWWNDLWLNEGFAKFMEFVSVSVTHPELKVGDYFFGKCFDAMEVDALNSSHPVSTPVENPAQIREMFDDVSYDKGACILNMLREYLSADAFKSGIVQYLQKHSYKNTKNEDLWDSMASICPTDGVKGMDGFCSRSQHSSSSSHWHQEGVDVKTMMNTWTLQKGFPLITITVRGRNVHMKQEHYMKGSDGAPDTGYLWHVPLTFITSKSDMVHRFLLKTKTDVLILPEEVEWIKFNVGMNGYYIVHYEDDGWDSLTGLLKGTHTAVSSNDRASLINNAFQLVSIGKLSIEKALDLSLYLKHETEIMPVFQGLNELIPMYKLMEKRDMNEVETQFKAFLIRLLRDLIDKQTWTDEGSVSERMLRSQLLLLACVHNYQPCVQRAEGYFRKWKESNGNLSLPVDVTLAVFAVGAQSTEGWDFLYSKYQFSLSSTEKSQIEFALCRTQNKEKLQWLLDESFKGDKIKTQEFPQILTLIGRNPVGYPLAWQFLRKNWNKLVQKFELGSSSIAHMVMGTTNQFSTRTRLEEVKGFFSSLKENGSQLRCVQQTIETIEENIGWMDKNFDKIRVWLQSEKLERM
# DENV2 CPE rescue: inhibitors of DENV2 cytopathic effect | DENV2-infected cells, cytopathic effect rescue, plate reader | CPE inhibition, % at 9.99 µM | 350,000 compounds, 1.7% hits; in the data active means CPE inhibition above about 20%, passing the limit was not always enough; inconclusive means no clear call, values can overlap the other calls; tested in BHK-21 cells;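 further: 0% = median of neutral control wells and 100% = median of positive control wells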
# CaV13 ICDI inh: Disruptors of the CACNA1D IQ motif to Ca2+-dependent inactivation inhibitor domain association, primary screening, Förster resonance energy transfer in intact living …; HEK cells, CFP/YFP FRET ICDI-IQ, plate reader, 10 min; percent FRET-ratio fall versus neutral wells; inhibition, % at 12.3 µM; 340,000 compounds, 0.098% hits; AID 743397;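 active means mean replicate inhibition of at least 30% and at least 1% of replicates passing that level; inconclusive means only one of the two criteria is met; inactive means neither criterion is met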;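 further: 0% = median of the neutral control wells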
# rRNA inh HTS: inhibitors of bacterial rRNA selective over humanized ribosomes; GFP signal change (wild-type ribosome), % (test concentration not listed); 350,000 compounds, 1.6% hits; E. coli WT GFP vs humanized-ribosome RFP mutants, fluorescence, 24 h; stronger effect = lower value; DMSO median 0, no signal -100; AID 720706;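 active means significant combined selectivity score with lowered wild-type GFP, culture density cut under 30%, mutant RFP and density less affected; inactive means any of these conditions unmet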
# HepG2 cytotox: cytotoxic compounds in HepG2 cells; shares compounds with rRNA inh HTS; HepG2 viability, ATP luminescence, 72 h; activity change, negative = cytotoxicity, unspecified at 26 µM; 30 tested, under 10 active; AID 743480;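 active means compounds whose fitted half-maximal signal-loss concentration is at most twice their highest valid dose; inconclusive means flat curve with 30 to 70% signal loss, or poor fit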
# AID977621: wild-type E. coli growth inhibition versus H69 humanized strain – H69 mutant RFP, wild-type GFP, cherry-pick, dose response. shares compounds with rRNA inh HTS. fluorescence, 24 h. activity change, negative = inhibition at 50 µM. 1,900 tested, under 10 active. AID 977621;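 active means Wild-type ribosome reporter drop at least double the humanized mutant ribosome reporter drop, growth loss under a set limit; inconclusive means no clear call, values can overlap the other calls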;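 further: wild-type GFP and H69 mutant RFP strains grown together 50/50 in each well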
# AID977628: growth of wild-type and h24-humanized E. coli strains – h24 mutant RFP vs wild-type GFP, cherry-pick, dose response; shares compounds with rRNA inh HTS; E. coli WT GFP strain growth, fluorescence, 24 h; 1,900 tested, under 10 active; activity change, negative = inhibition at 50 µM;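 active means compound lowering the normal-ribosome reporter at least twice as much as the humanized-ribosome reporter, growth loss under a set limit; inconclusive means no clear call, values can overlap the other calls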;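 further: wild-type GFP and h24 humanized RFP strains co-cultured 1 to 1 per well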
# Starred values were filed as active, the others as inactive; ? = inconclusive; / = not tested or not shown.
SMILES,GSIS activator,PGC1a acetyl inh,ERAP1 HTS inh,DENV2 CPE rescue,CaV13 ICDI inh,rRNA inh HTS,AID977621,AID977628,others
COc1ccc(CC(=O)Nc2cccc(-c3ccc4nnc(C)n4n3)c2)cc1,12,-17,-3,-4,2,-25,/,/,
O=C(COC(=O)C1CC2C=CC1C2)Nc1ccc([N+](=O)[O-])cc1 (stereo unspecified),/,-3,-6,7,-21,-31*,-17,-12,
C[C@@H]1CN([C@@H](C)CO)C(=O)CCCn2cc(nn2)CO[C@H]1CN(C)S(=O)(=O)c1cccc(F)c1,3,3,-1,1,/,8,/,/,
CCN(CC)c1nc(Oc2ccc(C(=O)OC)cc2)nc(N2CCOCC2)n1,-35,-10,/,-2,-13,-16*,-7.2,-16,
C[C@H](O)C#Cc1cnc2c(c1)C(=O)N([C@@H](C)CO)C[C@H](C)[C@@H](CN(C)C(=O)CC1CC1)O2,24,1,0,0,/,5,/,/,
CC(C)(C)c1ccc(-n2ncc3c2CCCC3NC(=O)CN2CCCCC2=O)cc1 (stereo unspecified),-29,/,6,-2,-2,0,/,/,
CCCC#Cc1ccc([C@H]2[C@@H](CO)N[C@@H]2CN(C(C)=O)C2CCCC2)cc1,-16,/,-2,-3,/,2,/,/,
O=C(C[C@H]1CC[C@H]2[C@@H](COC[C@@H](O)CN2C(=O)Nc2ccc(Cl)cc2)O1)N1CCCCC1,0,13,-2,2,/,-18*,/,?,
C[C@@H]1[C@@H](Sc2ccccc2)CC(=O)O[C@@H]1c1ccc(-c2ccccc2)cc1,/,/,3,-8,-5,-1,/,/,
CCC(=O)Nc1ccc2c(c1)OC[C@H](C)N(Cc1cncnc1)C[C@@H](C)[C@@H](OC)CN(C)C2=O,17,-5,0,-4,/,2,/,/,
CO[C@@H]1CN(C)C(=O)c2ccc(NS(=O)(=O)c3cccc(F)c3)cc2OC[C@H](C)N(C(=O)Cc2cccnc2)C[C@H]1C,20,7,-1,-1,/,-1,/,/,
COc1ccc2c(C)cc(N3CCCCCC3)nc2c1,1,5,-1,-10,-2,-5,/,/,
CCOc1ccccc1C(=O)NCC(=O)OCCOc1cccc(Cl)c1,-7,/,-2,6,-9,-33*,-11,-5.6,
CCOc1cccc(-c2cc(-c3n[nH]c(=S)n3CC)c3ccccc3n2)c1,5,9,-1,-5,-7,-37*,-17,?,
COc1cccc(S(=O)(=O)N[C@H]2CC[C@@H](CCNC(=O)Nc3cc(F)ccc3F)O[C@H]2CO)c1,-14,9,-1,-3,/,-6,/,/,
O=C(COC(=O)c1n[nH]c2ccccc12)Nc1cccc(S(=O)(=O)N2CCOCC2)c1,-21,/,-3,11,9,-25*,-18,-13,
C[C@@H]1CN([C@@H](C)CO)C(=O)c2cc(-c3cccnc3)cnc2O[C@@H]1CN(C)C(=O)NC1CCCC1,12,4,-3,-12,/,5,/,/,
Cc1cc(NC(=O)CCCn2cc([N+](=O)[O-])cn2)n(Cc2ccc(F)cc2)n1,-4,4,-3,?,-1,-23*,0.39,?,
CCOc1cccc(C(=O)Nc2ccc(NC(=O)c3cc4ccccc4o3)c(OC)c2)c1,12,-6,1,-1,-20,9,/,/,
Cc1ccc(-c2c(=O)n(O)c3ccccc3[n+]2[O-])cc1,8,-5,2,-2,-29,-17*,-5.6,?,
CC(C)NC(=O)N[C@H]1CC[C@H](CCNC(=O)C2CCC2)O[C@@H]1CO,1,7,-3,-4,/,0,/,/,
CNC[C@@H]1Oc2c(NS(=O)(=O)c3ccc(Cl)cc3)cccc2C(=O)N([C@@H](C)CO)C[C@@H]1C,10,4,3,-8,/,4,/,/,
OCCN(Cc1ccccc1)Cc1ccc(F)c(F)c1,13,-13,1,-4,-7,-23*,-11,-9.4,
CN(c1ccccc1)S(=O)(=O)c1ccc(C(=O)NCc2ccc(F)cc2)cc1,-51,3,0,2,-6,-22,/,/,
O=C(Nc1cccc(F)c1)N1C[C@@H]2[C@H](c3ccccc31)[C@H](CO)N2C(=O)Cc1ccccn1,-9,-6,-3,19,/,-18*,5.9,-0.73,
SMILES,GSIS activator,PGC1a acetyl inh,ERAP1 HTS inh,DENV2 CPE rescue,CaV13 ICDI inh,rRNA inh HTS,AID977621,AID977628,others
C[C@@H]1CCCCO[C@H](CN(C)CC2CC2)[C@H](C)CN([C@@H](C)CO)C(=O)c2cc(NC(=O)Nc3cccc4ccccc34)ccc2O1,16,-40,/,-3,/,-27*,/,/,HepG2 cytotox=-14
C[C@@H]1CCCCO[C@@H](CN(C)C)[C@H](C)CN([C@H](C)CO)C(=O)c2cc(NC(=O)Nc3cccc4ccccc34)ccc2O1,21,3,0,-15,/,-1,-9.1,?,
COc1ccc(CNC(=O)CCc2c[nH]c3ccccc23)cc1,14,/,-1,-10,-3,5,/,/,
Cn1c(=O)n(C)c2cc([N+](=O)[O-])c(N3CCN(C(=O)c4cccc(F)c4)CC3)cc21,-4,/,-3,5,-6,-18*,-12,?,
O=S(=O)(Cc1ccccc1)N1CC2(C1)[C@H](c1ccccc1)[C@H](CO)N2CC1CCCC1,-7,/,/,/,/,-16,/,/,
O=C(C1CCOCC1)N1CC(=O)N2[C@H](CO)[C@H](c3ccc(C#CC4CCCC4)cc3)[C@@H]2C1,-5,-3,-2,-10,/,8,/,/,
O=C(CCCN1C(=O)/C(=C\c2cccs2)SC1=S)NNC(=O)c1ccncc1,-4,1,1,-2,-4,12,/,/,
O=C(Nc1ccccc1F)N1C[C@@H]2[C@H](c3ccccc31)[C@@H](CO)N2C(=O)c1ccc(F)cc1,1,2,-1,-8,/,0,/,/,
